Test results taken from PubChem BioAssay AID485364 (National Center for Advancing Translational Sciences (NCATS), 2010).
Screen size: about 360,000 compounds; about 11,000 (3.1%) were called active. Entries that show only a call come without a potency. Not shown: some 4% with an inconclusive outcome. Calls follow the shape of the dose curve; as a rule, active = well fitted inhibition curve with a large enough effect; inconclusive = small, poorly fitted or top-dose-only effect; inactive = no such curve, though single readings can be large or run the other way. Only a selection was taken, and actives are over-represented in it overall.
Also: nearly all actives have a fitted effect of over 60% in size.
Potency is read from the fitted curve at half-maximal effect.

Each compound was assayed against Schistosoma mansoni thioredoxin glutathione reductase (TGR) (UniProt Q962Y6) (assay: qHTS Assay for the Inhibitors of Schistosoma Mansoni Peroxiredoxins). Conditions: purified TGR, DTNB reduction, TNB absorbance 405 nm; series mostly up to 114 µM.
Summary of the method: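 Kinetic colorimetric format: TGR-catalysed, NADPH-driven DTNB reduction monitored via TNB absorbance. Enzyme dispensed at 20 nM; compound exposure 15 min at room temperature before reaction start.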
In the case of CCOc1ccccc1C(=O)Nc1ccc2c(c1)N(C)C(=O)c1ccccc1S2, the Potency was “inactive”. For CCn1c(SCC(=O)NCc2ccco2)nnc1-c1ccc(N)cc1, the Potency was “inactive”. In the case of C=CCn1c(=S)[nH]c2scc(-c3ccco3)c2c1=O, the Potency was 8.91 µM (active). Cc1nc2nc(SCC(=O)NCc3ccco3)nn2c(C)c1Cc1ccccc1 was tested, and the Potency was 20 µM (active). In the case of O=S(=O)(Nc1ccc2nc(-c3ccco3)[nH]c2c1)c1ccccc1, the Potency was 10 µM (active). For COc1cccc(NC(=O)C(=O)NCC(c2ccc3c(c2)OCO3)N2CCN(C)CC2)c1 (stereo not given), the Potency was “inactive”. In the case of O=C(NCCCO)c1nn(-c2ccc(Cl)cc2)nc1CO, the Potency was “inactive”. With Cc1nccc(-c2ccc(-n3c(C)ccc3C)cc2)n1 the Potency was 39.8 µM (active). With COc1ccc2c(c1)c(=O)c(C(=O)c1ccccc1)cn2CC(=O)Nc1ccc2c(c1)OCCO2 the Potency was “inactive”. In the case of CCOc1ccc2oc(=O)cc(CN3CCN(C(=O)c4ccc(F)cc4)CC3)c2c1, the Potency was “inactive”. CCOC(=O)c1cc2c(=O)[nH]c(C(Cl)(Cl)Cl)nc2o1 was tested, and the Potency was 17.8 µM (active). In the case of CC(C)(C)OC(=O)N1CCC(c2c(C(=O)NCCc3ccsc3)cnn2-c2ccc(F)cc2F)CC1, the Potency was “inactive”. O=C(CCC(=O)N/N=C/c1ccc(Br)o1)N/N=C/c1ccc(Br)o1 was tested, and the Potency was 35.5 µM (active). With O=C(Cn1c(=O)n(-c2ccc(F)cc2)c(=O)c2sc3ccccc3c21)NC1CCCC1 the Potency was “inactive”. With Cc1ccc(CN2CCC(CNC(=O)c3cnn(-c4ccccc4Cl)c3C3CCN(C(=O)OC(C)(C)C)CC3)CC2)cc1 the Potency was “inactive”. For COc1ccc(OC)c(C(C)NC(=S)Nc2ccc(S(=O)(=O)Nc3ncccn3)cc2)c1 (stereo not given), the Potency was “inactive”. CC(CCCc1ccccc1)NC(=O)c1nn(-c2ccc(Cl)cc2)nc1CO (stereo not given) was tested, and the Potency was “inactive”. O=C(CSc1nnc2scc(-c3ccc(F)cc3)n12)NCc1ccco1 was tested, and the Potency was “inactive”. In the case of O=C(N/N=C/c1ccc(Br)o1)c1cncc(Br)c1, the Potency was “inactive”. In the case of O=C(c1cccc(Br)c1)N1CCN(Cc2cc(=O)n3nc(-c4ccccc4)sc3n2)CC1, the Potency was “inactive”. In the case of Cc1ccc2c(=O)c(C(=O)c3cccc(Cl)c3)cn(CC(=O)NCc3ccccc3)c2n1, the Potency was “inactive”. In the case of O=C(CN1CCOCC1)N/N=C/c1ccc(-c2ccc(Br)cc2)o1, the Potency was “inactive”. In the case of COc1ccc(S(=O)(=O)/N=C2\C=C(NS(=O)(=O)c3ccccc3)C(=O)c3ccccc32)cc1, the Potency was 35.5 µM (active). CCn1cc(C(=O)N2CCN(c3cc(C)ccc3C)CC2)c(=O)c2cc(S(=O)(=O)N(C)C3CCCCC3)ccc21 was tested, and the Potency was “inactive”. With Cc1cc(NS(=O)(=O)c2ccc(NC(=O)c3cccnc3)cc2)nc(C)n1 the Potency was “inactive”. For CCc1ccc(NC(=O)CCS(=O)(=O)c2cc3c(cc2Cl)NC(=O)CO3)cc1, the Potency was “inactive”. In the case of COc1ccccc1CCNC(=O)C(=O)NCCC1CCCCN1S(=O)(=O)c1cccs1 (stereo not given), the Potency was “inactive”. In the case of Cc1c(Cl)cccc1NC(=O)C1CCCN(c2ncnc3onc(C)c23)C1 (stereo not given), the Potency was “inactive”. In the case of CCOC(=O)NNC(=O)c1ccc(Cl)cc1, the Potency was “inactive”. With CCOc1ccccc1NC(=O)Cn1c(=O)n(-c2cccc(C)c2)c(=O)c2c1c1cc(OC)ccc1n2C the Potency was “inactive”. With Cc1ccc(-c2csc3nnc(SCC(=O)NCc4ccco4)n23)cc1 the Potency was “inactive”. CCN(CC)C(CNC(=O)CSc1nnnn1-c1cccc(F)c1)c1ccco1 (stereo not given) was tested, and the Potency was “inactive”. With O=[N+]([O-])c1ccc(N/N=C2/CCCCC2c2ccccn2)c([N+](=O)[O-])c1 (stereo not given) the Potency was 8.91 µM (active). COc1ccc(C(=O)Nc2ccc(F)cc2F)cc1 was tested, and the Potency was “inactive”. In the case of Cc1cc(OCC(=O)Nc2ncn[nH]2)c(C)c(C)c1Br, the Potency was “inactive”. For O=C(Cn1cnc2c(oc3ccccc32)c1=O)Nc1ccc(OC(F)(F)F)cc1, the Potency was “inactive”. With CCOC(=O)C1=C(O)/C(=C/c2ccc(OCC(=O)Nc3ccc(C)cc3)cc2)N=C1C the Potency was “inactive”. With CC1CC(C)CN(CC(=O)Nc2ccc(S(N)(=O)=O)cc2)C1 (stereo not given) the Potency was “inactive”. With CCOc1ccc(C(=O)CCN2CCOCC2)cc1 the Potency was 2.82 µM (active). In the case of Cc1ccc(NC(=O)Nc2ccc3oc(C)nc3c2)cc1, the Potency was “inactive”. With COC(=O)c1nc(NC(=O)c2ccc(Cl)cc2)n[nH]1 the Potency was 39.8 µM (active). For COc1cc(Cl)c(NC(=O)CC(C)S(=O)(=O)c2cc3c(cc2C)NC(=O)CO3)c(OC)c1 (stereo not given), the Potency was “inactive”. For O=C(O)CCC(=O)N(Cc1ccco1)c1nc(-c2ccccc2)cs1, the Potency was 44.7 µM (active). COC(=O)c1nc(NC(=O)c2ccc(C(C)(C)C)cc2)n[nH]1 was tested, and the Potency was “inactive”. With COc1ccc(OC)c(CNC(=O)Cn2nc(C)c3c(C)n(-c4ccccc4)nc3c2=O)c1 the Potency was “inactive”. In the case of COc1ccc(-c2nc(CS(=O)(=O)CC(=O)NCc3cccc(Br)c3)c(C)o2)cc1, the Potency was “inactive”. In the case of O=C(Nc1ccc(-c2nc3cc(NC(=O)c4ccccc4Cl)ccc3o2)cc1)c1ccccc1Cl, the Potency was “inactive”. CC(C)C(=O)NCC(c1cccs1)S(=O)(=O)c1ccc(F)cc1 (stereo not given) was tested, and the Potency was “inactive”. In the case of Cc1ccc(Cc2c(C)nc3nc(SCC(=O)NCCN4CCOCC4)nn3c2C)cc1, the Potency was “inactive”. In the case of Cc1ccc(OC(=O)CSc2nnc(-c3cccs3)o2)cc1, the Potency was “inactive”. CCOc1ccc(NC(=O)Cn2c(C)ccc(C#N)c2=O)cc1 was tested, and the Potency was “inactive”. For NS(=O)(=O)c1ccc(NC(=O)COc2ccc(S(=O)(=O)NC3CCCCC3)cc2)cc1, the Potency was “inactive”. For O=C(NCc1ccccc1)c1cccc(NC(=O)N2CCSc3ncccc32)c1, the Potency was “inactive”. In the case of COc1ccc(C(=O)NC(=S)NC2CCCCC2)cc1, the Potency was 1.41 µM (active). With Cc1ccc(SCC(=O)Nc2ccc3oc(-c4ccccc4C)nc3c2)cc1 the Potency was “inactive”. CCc1ccc(CCC(=O)Nc2ccc(S(N)(=O)=O)cc2)o1 was tested, and the Potency was 50.1 µM (active). With COc1ccc(CNc2nc(-c3ccc(Cl)cc3)nn2S(=O)(=O)c2ccc(C)cc2)cc1 the Potency was “inactive”. In the case of O=C(CN1CCN(S(=O)(=O)/C=C/c2ccccc2)CC1)NC(=O)NCc1ccco1, the Potency was 28.2 µM (active). For CCc1ccc2oc(-c3ccc(N)cc3)nc2c1, the Potency was “inactive”. In the case of O=C(NCC(c1ccc2c(c1)OCO2)N1CCN(c2ccccc2)CC1)C(=O)Nc1ccccc1F (stereo not given), the Potency was “inactive”. CSCC(NS(=O)(=O)c1ccc(C)cc1)C(=O)O (stereo not given) was tested, and the Potency was “inactive”. In the case of O=C(NCc1ccccc1Cl)C(=O)NCC1CCCN1S(=O)(=O)c1cccs1 (stereo not given), the Potency was “inactive”. With Cc1c(-c2ccccc2)nc(N)c(C#N)c1-c1cccs1 the Potency was “inactive”. COc1ccc(OC)c(NC(=O)/C=C/c2ccc(C)o2)c1 was tested, and the Potency was 50.1 µM (active). For COc1ccc(-c2noc(CCC(=O)N(C)c3ccccc3C)n2)cc1, the Potency was “inactive”. O=C(Nc1ccc(S(=O)(=O)Nc2ncccn2)cc1)c1cncc(Br)c1 was tested, and the Potency was “inactive”. With COC(=O)c1sccc1NC(=O)c1ccc(Cl)cc1 the Potency was “inactive”. In the case of Cc1cccc2c(=O)cc(CSc3ccccc3NC(=O)C(C)C)[nH]c12, the Potency was “inactive”. In the case of CCc1ccccc1N(C)C(=O)C1CCCN(c2ncnc3onc(-c4ccc(F)cc4)c23)C1 (stereo not given), the Potency was “inactive”. In the case of Cc1ccc(-c2nc(CS(=O)(=O)CC(=O)NCc3ccccc3Cl)c(C)o2)cc1, the Potency was “inactive”. For O=C1Oc2ccccc2C(=O)/C1=C/c1ccccc1O, the Potency was 2 µM (active). In the case of NS(=O)(=O)c1ccc(NC(=S)Nc2ccc(Br)c(Cl)c2)cc1, the Potency was “inactive”. With O=C(Nc1ccccc1F)C(c1ccccc1)N1Cc2ccccc2C1=O (stereo not given) the Potency was “inactive”. CCOc1ccccc1-n1c(SCC(=O)NCc2ccco2)nnc1-c1ccncc1 was tested, and the Potency was 44.7 µM (active). For Cc1cc(C)n2nc(SCC(=O)NC(=O)NCc3ccco3)nc2n1, the Potency was “inactive”. In the case of COC(C(=O)NCc1ccccc1C)c1ccccc1 (stereo not given), the Potency was “inactive”. For O=C(NCc1ccc2c(c1)CCN2C(=O)c1ccccc1)Nc1cc(F)ccc1F, the Potency was “inactive”. O=C(Nc1ccccc1)/C(=C\c1ccco1)NC(=O)c1ccco1 was tested, and the Potency was 10 µM (active). With Fc1ccc(CN2CCc3nc(Nc4ccccc4)ncc3C2)cc1F the Potency was “inactive”. With O=C(NC(=S)NC1CCCCC1)c1ccc(Cl)cc1 the Potency was “inactive”. COc1ccc(C2CC(=O)N(Cc3ccccc3C)c3c2c(C)nn3-c2nc(C)cc(C)n2)c(OC)c1 (stereo not given) was tested, and the Potency was “inactive”. In the case of O=C(NCc1ccco1)/C(=C/c1ccco1)NC(=O)c1ccccc1, the Potency was 39.8 µM (active). CC(NC(=O)CSc1nc2c(cc1C#N)CN(C)CC2)c1ccccc1 (stereo not given) was tested, and the Potency was “inactive”. In the case of O=C(c1ccc(C(F)(F)F)cc1)N1CCC(c2nc(-c3ccc(S(=O)(=O)N4CCCC4)cc3)no2)CC1, the Potency was “inactive”. CCCNC(=S)N1CCC(NC(=O)c2ccc(OC)cc2)CC1 was tested, and the Potency was “inactive”. With COC(=O)C1=C(O)/C(=C/c2ccc(OCC(=O)Nc3ccccc3)cc2)N=C1C the Potency was “inactive”. Cc1ccc(CSCC(=O)N(C)CC(=O)Nc2ccc(C)cc2)cc1 was tested, and the Potency was “inactive”. O=C(NC(=S)Nc1cccc2c(O)cccc12)c1cccc(Br)c1 was tested, and the Potency was “inactive”. For CCCSc1ncc(Cl)c(C(=O)Nc2c(C(=O)Nc3ccccc3)oc3ccccc23)n1, the Potency was “inactive”. With Cn1c(-c2ccc(F)cc2)cnc1SCC(=O)NNC(=O)Cc1ccccc1 the Potency was “inactive”. CCc1ccccc1NC(=O)CSc1nnc(-c2ccccc2)c(-c2ccccc2)n1 was tested, and the Potency was “inactive”. In the case of COc1ccccc1CNC(=O)CS(=O)(=O)c1cccc2nsnc12, the Potency was “inactive”. With O=C(CSc1nnc(CNC(=O)c2ccccc2)n1-c1ccc(F)cc1)Nc1ccccc1F the Potency was “inactive”. NS(=O)(=O)c1ccc(NC(=O)COC(=O)c2ccco2)cc1 was tested, and the Potency was “inactive”. In the case of COc1ccc(OC)c(CCNC(=O)CCCn2c(=O)c3cccn3c3cccnc32)c1, the Potency was “inactive”. With O=C(CSc1nnc(-c2c[nH]c3ccccc23)n1-c1ccc(F)cc1)NCc1ccco1 the Potency was “inactive”. CC(C)NS(=O)(=O)c1ccc(NC(=O)c2cccnc2)cc1 was tested, and the Potency was “inactive”. With O=C1CSC2(C(=O)N(Cc3ccccc3)c3ccccc32)N1c1cccc(F)c1 (stereo not given) the Potency was “inactive”. In the case of CCC(C)NC(=O)Cn1c(=O)n(-c2ccc(Cl)cc2)c(=O)c2c3c(sc21)CCCC3 (stereo not given), the Potency was “inactive”. COc1cccc(C(=O)Nc2ccc(-c3cc(C(F)(F)F)nn3-c3ccccc3)cc2)c1 was tested, and the Potency was “inactive”.
